Results on 92 compounds are retold here after PubChem BioAssay AID624483 (NMMLSC, 2012).

The whole screen tested about 360,000 compounds, of which about 11,000 (3.1%) were called active. Not shown: some 2% with an inconclusive outcome. The full list was thinned out, with actives kept by preference. Unmarked numbers belong to inactive results. Cut-off read from the data, not from the text of the source: active = fluorescence intensity above about 16000; inconclusive = no clear call, values can overlap the other calls; inactive = below that.

The test in a line: counter-screen for toxin protease inhibitors: compound fluorescence, primary screen, artefact control for toxin protease inhibitor project, biochemical, multiplex microsphere, HTS (AID 624483). The note with it: compound autofluorescence counterscreen, microsphere flow cytometry; stronger effect = higher value. On the technique in general: Counterscreens check selectivity or assay interference.
Consider `CC(C)NC(=O)CSc1nnc(COc2ccccc2Cl)o1`, for which the fluorescence intensity is 4480.

In the case of `c1ccc(COc2nsnc2N2CCOCC2)cc1`, the fluorescence intensity was 4190. Consider `CCCCNc1nc2c(c(=O)n(C)c(=O)n2C)n1Cc1cccc(OC)c1`, for which the fluorescence intensity is 4560. As for `COc1ccc(N2CCN(C(c3cc4ccc(C)cc4[nH]c3=O)c3nnnn3C3CCCC3)CC2)cc1` (configuration not stated), the figure is 24400 (active). As for `CCOC(=O)C1=CC[C@@H](c2ccccc2)N(S(=O)(=O)c2ccc(C)cc2)[C@H]1c1cccc(OC)c1`, the figure is 6140; as for `Cc1cc(/C=C2/NC(=O)NC2=O)c(C)n1-c1cccnc1`, 8090; as for `Cc1ccc(NC(=O)CCNS(=O)(=O)c2ccc3c(c2)oc(=O)n3C)cc1C`, 22000 (active). In the case of `C/C(=N\NC(=S)Nc1ccc(C)cc1)c1cc2ccccc2o1`, the fluorescence intensity was 4230. As to `OC(c1ccccc1)c1nc(-c2cnc3ccccc3c2)cs1` (configuration not stated), the fluorescence intensity was 3830. Turning to `CCCNC(=S)N1CCCC(c2nc3ccccc3[nH]2)C1` (configuration not stated), the fluorescence intensity was 4060. As for `CCOC(=O)C1CCCN(C(=O)c2ccc(N(C)C)cc2)CC1` (configuration not stated), the figure is 2830. As to `CC1CCN(S(=O)(=O)c2ccc(S(=O)(=O)NCc3ccco3)cc2)CC1`, the fluorescence intensity was 6420. Consider `CN(Cc1nc2ccccc2s1)C(=O)c1ccc(F)cc1`, for which the fluorescence intensity is 3850. For the compound `CC1CCN(c2ccc([N+](=O)[O-])c(SCCO)c2)CC1`, the fluorescence intensity was 6270. For `CC(=NCC1CCCO1)c1c(O)[nH]c(=O)[nH]c1=O` (configuration not stated), the fluorescence intensity is 2530. With `CCCCc1ccc(S(=O)(=O)NC(=O)C2(C)CCN2C(=O)c2ccccc2)cc1` (configuration not stated), the fluorescence intensity was 3420. For the compound `CCn1c(CNC(=O)c2cc(OC)c(OC)c(OC)c2)cc2cc(C)ccc21`, the fluorescence intensity was 3780. Consider `CN1C(=O)CC(N2CCN(c3ccccn3)CC2)C1=O` (configuration not stated), for which the fluorescence intensity was 20700 (active). `O=C(OCc1nc2ccccc2[nH]1)C1CCCCC1`: the fluorescence intensity is 2190. As to `CCOC(=O)c1c(C)[nH]c(C(=O)OCC(=O)N2CCCC2=O)c1C`, the fluorescence intensity was 6230. For the compound `CNc1cncc(-c2cccc(C(=O)N3CCOCC3)c2)n1`, the fluorescence intensity was 3830. `Cc1cccc(NC(=O)CSc2nnc(CCCCCNC(=O)OC(C)(C)C)o2)c1C`: the fluorescence intensity is 20100 (active). As for `CCCS(=O)(=O)NC(=O)C1(C)CCCN(C(=O)c2ccnc(Cl)c2)C1` (configuration not stated), the figure is 3780; as for `O=C(Nc1c(-c2ccccc2)nc2c(Br)cc(Br)cn12)c1ccco1`, 3100; as for `COc1ccc(OC)c(NC(=O)N[C@H](Cc2ccccc2)C(=O)NN)c1`, 5710. Turning to `C[C@H](NC(=O)CC[C@H]1O[C@@H](n2ccc(=O)[nH]c2=O)[C@H](O)[C@@H]1O)c1cccc2ccccc12`, the fluorescence intensity is 5050. Under `O=C1NC(O)CCN1C1CC(O)C(CO)O1` (configuration not stated) stands 6570; under `O=C(COC(=O)CCc1nc2ccccc2c(=O)[nH]1)Nc1ccc(N2CCOCC2)cc1`, 4110. As for `CCN(CC(=O)NC(C)C)C(=O)CCNC(=O)c1ccc(Cl)cc1`, the figure is 23900 (active); as for `COc1ccccc1C(=O)c1ccccc1C(=O)c1ccccc1`, 4030. As to `CCOc1nnc(C)c2c(C)n(-c3cccc(Cl)c3)nc12`, the fluorescence intensity was 23500 (active). As for `CC(=O)N/N=C(\C)c1ccc(Br)cc1Br`, the figure is 4300; as for `CN(c1cccc(NC(=O)c2ccc(CN3CCc4ccccc4C3)cc2)c1)S(C)(=O)=O`, 3600; as for `Cc1ccc(SCC(=O)NC(=O)NCc2ccco2)c(C)c1`, 19200 (active). On to `CC1(C(=O)O)CCCN(C(=O)/C=C/c2ccccc2)C1` (configuration not stated), for which the fluorescence intensity was 3760. Under `Cc1ccc(-c2c[n+](CC(=O)Nc3ccccc3)c3n2CCC3)cc1` stands 3860; under `Cc1noc(C)c1C(=O)Nc1ccccn1`, 22800 (active); under `O=C(c1cc2ccccc2o1)N1CCN(S(=O)(=O)c2ccc(Cl)s2)CC1`, 3540. On to `O=C(/C(=N\O)n1cncn1)c1ccc(Br)cc1Br`, for which the fluorescence intensity is 21600 (active).

Turning to `CC(C)(C)OC(=O)N1CCN(C(=O)c2[nH]c(C(F)(F)F)nc2-c2ccccc2)CC1`, the fluorescence intensity was 5720. For `CC1OC2C(OC1C)N(S(C)(=O)=O)CCN2S(C)(=O)=O` (configuration not stated), the fluorescence intensity is 15900.

`CC(C)C[C@H]1CN([C@@H](Cc2ccccc2)CN2CCC[C@@H]2CN2C(=O)C(=O)NC[C@@H]2Cc2ccc(O)cc2)C(=O)C(=O)N1CCc1ccccc1`: the fluorescence intensity was 5350.

As to `Cc1ccc(C(O)c2ncc(-c3ccccc3F)[nH]2)cc1F` (configuration not stated), the fluorescence intensity is 3620.

In the case of `CC(O)(c1cccc(F)c1)c1nc(-c2ccc3c(c2)OCO3)cs1` (configuration not stated), the fluorescence intensity is 3850. Regarding `O=C(CN1CCN(S(=O)(=O)c2ccc(Cl)s2)CC1)NCc1ccc(Cl)cc1`, the fluorescence intensity was 19600 (active).

With `Cc1ccccc1C1=NC(C(F)(F)F)(C(F)(F)F)c2c(n(-c3ccc(F)cc3)c(=O)[nH]c2=O)N1`, the fluorescence intensity is 10500. Under `CCn1c(CN2C(=O)CSc3ccccc32)n[nH]c1=S` stands 6470. As to `CCOC(=O)C1=C(CN2CCc3ccccc32)NC(=O)NC1c1ccc(Cl)cc1` (configuration not stated), the fluorescence intensity is 23500 (active). As for `COc1ccc(S(=O)(=O)N2CCC(C(=O)N3CCOCC3)CC2)cc1OC`, the figure is 8730; as for `COc1ccc(S(=O)(=O)N(C)CC(=O)Nc2ccc3c(c2)OCCO3)cc1OC`, 3400. For `O=C(Nc1ccc(F)cc1)Nc1nnc([C@H]2C[C@H](O)[C@@H](CO)O2)s1`, the fluorescence intensity was 2870. For the compound `O=C(NCC(=O)N1CCC2(CC1)NCCc1[nH]cnc12)c1ccc(Br)cc1`, the fluorescence intensity was 4440. Regarding `O=C1Cc2ccccc2Sc2ccc(Cl)cc21`, the fluorescence intensity was 6230. On to `CC=CCn1c(SCCCc2ccccc2)nc2c1c(=O)[nH]c(=O)n2C`, for which the fluorescence intensity is 3020. Consider `COC(=O)Cc1ccc(OC2(C)CCN(Cc3ccc4c(c3)OCCO4)C2)cc1` (configuration not stated), for which the fluorescence intensity was 2970.

On to `COc1ccc(NS(=O)(=O)c2ccc(C(=O)Nc3c(C)n(C)n(-c4ccccc4)c3=O)cc2)cc1`, for which the fluorescence intensity is 2940. With `CSCCC(NS(=O)(=O)c1ccc2c(c1)oc(=O)n2C)C(=O)NCc1ccccc1` (configuration not stated), the fluorescence intensity was 4490. In the case of `CC(C)c1ccc(CC(=O)N2CCC2(C)C(=O)NS(=O)(=O)c2ccc(C(C)(C)C)cc2)cc1` (configuration not stated), the fluorescence intensity is 2850.

With `CCOc1ccc(NC(=O)CCNC(=O)c2ccc(Br)cc2)cc1`, the fluorescence intensity was 3030.

For `CN(C)c1nccc(NCc2ccccc2)c1C#N`, the fluorescence intensity was 2510. Take `CN1OC[C@@H]2CN(S(=O)(=O)c3cccc(C(F)(F)F)c3)[C@H](c3ccc(-c4cc5ccccc5o4)cc3)C[C@@H]21`: the fluorescence intensity was 3760. As for `COc1ccc(C(=O)NCc2nnc(SCCOc3ccccc3)n2C)cc1`, the figure is 5100; as for `CNN/C(N=Cc1ccc([N+](=O)[O-])s1)=N\S(=O)(=O)c1cc(C)c(Cl)cc1SCc1ccccc1`, 3540; as for `O=C(CN1CCSCC1)N/N=C/c1ccc(F)cc1`, 19800 (active).

As for `O=S(=O)(NCCc1ccncc1)c1ccccc1`, the fluorescence intensity is 3020.

For `O=C(NCc1ccc(F)cc1F)[C@@H]1CCCN1C(=O)[C@@H]1CCCN1C(=O)c1cccc(Cl)c1`, the fluorescence intensity was 6340. For `CC(C)(C)NS(=O)(=O)c1ccc(NC(=O)NC2CCCCC2)cc1`, the fluorescence intensity is 17000 (active). Under `COc1ccc(OCc2ccc(-c3nc4ccccc4c(=O)n3N)o2)cc1` stands 2450.

Regarding `CCn1c(CSCc2c(Cl)cccc2Cl)n[nH]c1=S`, the fluorescence intensity was 5080. Consider `CCOC(=O)c1cc(C)sc1NC(=O)C1CCC1`, for which the fluorescence intensity is 20200 (active).

In the case of `CN(C)c1nc(N)nc(CSc2ccccn2)n1`, the fluorescence intensity was 19900 (active). With `Cc1cc(O)ccc1-c1cc(C(=O)NCc2cc(C(F)(F)F)cc(C(F)(F)F)c2)[nH]n1`, the fluorescence intensity is 4030. Under `CC(=O)NS(=O)(=O)c1ccc(NC(=S)NC(=O)C(C)(C)C)cc1` stands 24700 (active).

In the case of `O=C(CSc1nnc(-c2ccccn2)n1-c1ccccc1)Nc1ccc2c(c1)OCO2`, the fluorescence intensity was 2680. As to `CC(O)C(NS(=O)(=O)c1ccc(Cl)cc1)C(=O)OCc1cc([N+](=O)[O-])cc2c1OCOC2` (configuration not stated), the fluorescence intensity was 3270. As for `CCOC(=O)C1CCN(c2ncnc3c2c(-c2ccccc2)cn3-c2ccc(C)cc2)CC1`, the fluorescence intensity was 3930.

In the case of `O=C(CN1CCN(C(=O)c2ccco2)CC1)Nc1ccc2c(c1)OCO2`, the fluorescence intensity is 2540. Regarding `Cc1ccc(-n2nc3cc(Cl)c(NC(=O)c4ccco4)cc3n2)cc1`, the fluorescence intensity is 20600 (active). For `O=C(NC(=S)Nc1ccccc1N1CCCCC1)c1ccc(F)cc1`, the fluorescence intensity was 6710.

For `O=C(O)c1ccc(COCC(F)(F)F)cc1`, the fluorescence intensity was 16300 (active). Under `NC(c1ccccc1)c1csc(NC(=O)Nc2cccc(C(F)(F)F)c2)n1` (configuration not stated) stands 3690. For `CC(C)C[C@@H]1Cc2[nH][nH]c(=O)c2[C@H](CCc2ccccc2)O1`, the fluorescence intensity is 4470.

`CCOC(=O)c1ccc(N2C(=O)CC(N3CCC(C(=O)OCC)CC3)C2=O)cc1` (configuration not stated): the fluorescence intensity is 2510. Turning to `CC(=O)Nc1cccc(-c2cc(NC=O)c3ncc(-c4ccc(F)c(Cl)c4)n3c2)c1`, the fluorescence intensity is 4090. As for `O=C(Nc1ccccn1)C1CCN(S(=O)(=O)c2ccc3c(c2)OCCO3)CC1`, the figure is 4090. With `CN(Cc1cn(Cc2ccc(C(F)(F)F)cc2)nn1)C1CN(Cc2cn(Cc3ccc(C(F)(F)F)cc3)nn2)S(=O)(=O)C1` (configuration not stated), the fluorescence intensity was 5810. In the case of `CC1CCC(NS(=O)(=O)c2ccc3c(c2)CC(=O)N3)CC1` (configuration not stated), the fluorescence intensity was 6000. On to `CC1(C(=O)NCc2ccc3c(c2)OCO3)CCN1C(=O)Cc1cccs1` (configuration not stated), for which the fluorescence intensity was 3670. In the case of `COc1cccc(-c2nc3nc(C)cc(C)n3c2NC2CCCCC2)c1`, the fluorescence intensity was 7480. Turning to `CCCCCCCCN1C(=O)[C@H](CC(=O)NCC23CC4CC(CC(C4)C2)C3)C[C@@]2(C(=O)OC)CCCCC=C12`, the fluorescence intensity is 5660. For the compound `COc1ccc(C(=O)N2CCCCC2c2cc(C(=O)Nc3ccccc3)no2)cc1` (configuration not stated), the fluorescence intensity was 3670. As for `Cc1c(C(=O)NCc2ccc(C#N)cc2)sc(=O)n1Cc1ccc(C(=O)N(C)C)cc1`, the figure is 4330.
